Hedgehog inh: blocks Sonic Hedgehog signaling; Shh-LIGHT2 Gli-luciferase reporter, 30 h; inhibition, % (concentration not given with the values); actives 2.1% (n = 22,000); AID 2313;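 active means mean inhibition across valid replicates above about 65%, limit read from the data; inconclusive means mean under the limit, yet half or more replicates past it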;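 further: pathway switched on by Shh-conditioned medium diluted 1 in 25 in low serum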
MITF inh: inhibitors of MITF; TRPM1 promoter luciferase, luminescence, 24 h; inhibition, % (test concentration not listed); actives 0.28% (n = 37,000); AID 2240; in the data active means inhibition above about 85%; inconclusive means no clear call, values can overlap the other calls; inactive means below about 68%;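 further: human melanocyte line stably carrying TRPM1 promoter luciferase reporter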
PD-1 reverse act: activators reversing PD-1 mediated T-cell inhibition; primary human CD4 T cells, PD-L1 beads, CellTiter-Glo 96 h; activation, % (test concentration not listed); 29,000 tested, under 10 active; call rule not given here;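 further: 0% = median vehicle wells and 100% = positive control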
NOMO-1 viab: STK33 inhibitor candidate reducing NOMO-1 cell viability | actives 7.5% (n = 37,000) | inhibition, % (test concentration not listed) | NOMO-1 AML viability, CellTiter-Glo luminescence, 72 h; in the data active means inhibition above about 80%; inconclusive means no clear call, values can overlap the other calls
Numbers without * were called inactive; ? = inconclusive; · = not tested or not shown. The list is not random: actives were taken first. Their share in the collection is about 7.9%.

SMILES	Hedgehog inh	MITF inh	PD-1 reverse act	NOMO-1 viab
C[C@@H]1CN([C@@H](C)CO)C(=O)c2cccc(NC(=O)Nc3ccc(C(F)(F)F)cc3)c2O[C@H]1CN(C)S(=O)(=O)c1cccs1	2.2	11.0	·	88.1*
O=C1C(c2c(O)[nH]c3ccccc23)=Nc2ccccc21	-46.3	-0.5	-0.1	50.3
C[C@@H]1CCCCO[C@H](CN(C)C(=O)Nc2cccc3ccccc23)[C@@H](C)CN([C@H](C)CO)C(=O)c2cc(NS(=O)(=O)c3ccccc3)ccc2O1	·	15.0	0.0	41.4
O=C(COc1cc(O)c2c(=O)c3ccccc3oc2c1)c1ccc(Cl)cc1	·	32.3	-8.2	116.8*
Cc1ccc(Cl)cc1N(CC(=O)Nc1ccc(I)cc1)S(C)(=O)=O	·	31.9	-2.4	65.6
O=C1c2ccccc2C(=O)N1CC12CC3CC(CC(C3)C1)C2	·	4.8	-3.8	98.4*
Nc1nc(SCC(=O)c2ccc3c(c2)OCCO3)n[nH]1	·	-14.9	·	21.3
CCC(C)CCCCCCCCC1CC(=O)NC(CCC(N)=O)C(=O)NC(CC(C)C)C(=O)NC(CC(C)C)C(=O)NC(C(C)C)C(=O)NC(CC(=O)O)C(=O)NC(CC(C)C)C(=O)NC(C(C)C)C(=O)O1 (stereo unspecified)	8.0	29.3	1.0	110.6*
S=C(NC1CCCCC1)C12CCC3CC(CC(C3)C1)C2	-0.4	7.5	-0.2	38.0
O=C(NCCc1ccccc1)N1c2ccccc2Sc2ccccc21	91.9*	43.4	-0.1	51.8
Cc1ccc(S(=O)(=O)Nc2ccc3c(c2)C(=O)N([C@H](C)CO)C[C@H](C)[C@@H](CN(C)Cc2ccc(-c4ccccc4)cc2)O3)cc1	·	-1.2	-1.4	53.3
Cc1ccc(S(=O)(=O)N(C)C[C@H]2Oc3ccc(NC(=O)Nc4ccc(C(F)(F)F)cc4)cc3C(=O)N([C@@H](C)CO)C[C@H]2C)cc1	45.6	99.9*	-1.7	118.6*
O=c1c(-c2ccc(O)cc2)coc2cc(O[C@@H]3O[C@H](CO)[C@@H](O)[C@H](O)[C@H]3O)cc(O)c12	-25.0	16.8	0.7	96.2*
C=CCN(CC=C)CC(O)Cn1cnc2c1c(=O)n(C)c(=O)n2C (stereo unspecified)	18.0	-15.3	3.3	-17.6
C[C@@H]1CN([C@@H](C)CO)C(=O)c2cccc(NC(=O)c3nc4ccccc4s3)c2O[C@@H]1CN(C)Cc1ccc(C(F)(F)F)cc1	-15.9	8.3	-3.8	98.7*
C[C@@H]1CN([C@@H](C)CO)C(=O)c2cccc(NC(=O)Nc3ccc(C(F)(F)F)cc3)c2O[C@H]1CN(C)C(=O)Nc1ccc(F)cc1	-83.8	31.0	-4.5	116.9*
COc1ccccc1/C=C(\C#N)c1ccc(C)cc1	-78.6	-1.0	-0.8	16.7
CCC(=O)OCC(=O)[C@@]1(OC(=O)CC)[C@H](C)CC2C3C([C@@H](O)C[C@@]21C)[C@@]1(C)C=CC(=O)C=C1C[C@H]3Cl (stereo partly specified)	68.2*	-2.4	·	40.6
Cc1cccc(NC(c2ccc([N+](=O)[O-])cc2)c2ccc3ccc(C)nc3c2O)n1 (stereo unspecified)	·	44.2	·	111.8*
CNC[C@H]1Oc2c(NC(=O)c3nc4ccccc4s3)cccc2C(=O)N([C@H](C)CO)C[C@@H]1C	31.7	45.3	2.7	97.3*
O=Nc1c(O)n(CC(=O)Nc2ccccc2)c2ccccc12	-38.2	-23.4	-0.3	15.9
C[C@@H]1CN([C@H](C)CO)C(=O)Cc2cc(NC(=O)Nc3ccc(C(F)(F)F)cc3)ccc2O[C@@H]1CN(C)C(=O)Nc1cccc2ccccc12	41.3	24.4	-3.6	31.2
C[C@H](CO)N1C[C@H](C)[C@H](CN(C)CC2CCCCC2)Oc2ccc(NS(=O)(=O)c3ccc(F)cc3)cc2CC1=O	-10.0	-7.3	·	104.0*
C[C@@H]1CN([C@@H](C)CO)C(=O)c2cccc(NC(=O)Nc3ccc(C(F)(F)F)cc3)c2O[C@H]1CN(C)Cc1ccc(C(=O)Nc2ccccc2N)cc1	·	30.0	-4.5	128.0*
Cc1noc(C)c1NC(=O)N(C)C[C@H]1Oc2ccc(NC(=O)CCN3CCOCC3)cc2CC(=O)N([C@@H](C)CO)C[C@H]1C	66.5*	0.2	1.3	4.0
SMILES	Hedgehog inh	MITF inh	PD-1 reverse act	NOMO-1 viab
C[C@@H]1CN([C@H](C)CO)C(=O)c2cc(NC(=O)Nc3ccc(C(F)(F)F)cc3)ccc2O[C@@H]1CN(C)S(=O)(=O)c1ccccc1	26.8	49.9	-1.1	45.4
COc1ccc(NC(=O)Nc2cccc3c2O[C@@H](CN(C)S(=O)(=O)c2ccc(Cl)cc2)[C@@H](C)CN([C@H](C)CO)C3=O)cc1	91.9*	-13.1	·	1.2
COc1ccc(-c2cc(C(F)F)n3ncc(C(=O)Nc4cccc(NC(C)=O)c4)c3n2)cc1	·	20.4	-0.3	28.9
C[C@H]1CN([C@@H](C)CO)C(=O)c2cccc(NS(=O)(=O)c3ccccc3)c2O[C@@H]1CN(C)Cc1ccc(C(=O)Nc2ccccc2N)cc1	·	-2.9	-2.4	?
CSc1ccccc1NC(=O)CN(c1cccc([N+](=O)[O-])c1)S(C)(=O)=O	·	-2.6	0.8	6.4
Cc1cc(C)c(NS(=O)(=O)c2ccc(NC(=O)c3nc4nc(C)cc(C(F)F)n4n3)cc2)c(C)c1	·	0.9	-2.1	14.3
C[C@H]1CN([C@@H](C)CO)C(=O)Cc2cc(NC(=O)Nc3ccc4c(c3)OCO4)ccc2O[C@H]1CN(C)Cc1ccc(-c2ccccc2)cc1	·	19.8	1.3	92.3*
C[C@@H]1C[C@H]2[C@@H]3CCC4=CC(=O)C=C[C@]4(C)[C@@]3(F)[C@@H](O)C[C@]2(C)[C@@]1(O)C(=O)CO	17.8	-31.6	-2.9	5.3
C=CC(C)(O)CC(/C=C(\C)CC(/C=C(\C)CCC=C(C)C)OC(C)=O)OC(C)=O (stereo unspecified)	-4.5	1.2	-1.1	98.2*
C[C@H](CO)N1C[C@H](C)[C@H](CN(C)C(=O)Nc2ccc(F)cc2)Oc2c(NC(=O)Nc3ccc(C(F)(F)F)cc3)cccc2C1=O	-4.7	26.1	0.7	102.6*
COc1ccccc1OC(C)C(=O)Nc1c(C)n(C)n(-c2ccccc2)c1=O (stereo unspecified)	·	7.4	0.1	-3.3
C=C1C(=O)O[C@H]2[C@H]1[C@@H](OC(=O)C(C)(O)CCl)C(OC(C)=O)/C(C(=O)OC)=C\CC[C@@]1(C)O[C@H]21 (stereo partly specified)	-16.2	52.6	-11.7	109.1*
C[C@@H]1CN([C@H](C)CO)C(=O)c2cc(NC(=O)c3ccncc3)ccc2O[C@H]1CN(C)Cc1ccc(Cl)c(Cl)c1	·	-8.7	2.0	48.2
Cc1oc2cc(OC(C)C)ccc2c(=O)c1-c1ccc2c(c1)OCCO2	-14.3	-21.0	-0.4	-11.6
Cc1cc(=O)[nH]c(Nc2nc(C)c3cccc(C)c3n2)n1	·	31.3	-8.1	130.2*
C[C@@H]1CN([C@H](C)CO)C(=O)c2cccc(NC(=O)c3nc4ccccc4s3)c2O[C@H]1CN(C)CC1CCCCC1	36.4	36.8	-3.6	116.1*
CCOC(=O)C1=C(c2ccccc2)NC(=S)NC1CC (stereo unspecified)	2.4	5.7	-1.5	32.0
C[C@H](CO)N1C[C@H](C)[C@H](CN(C)CC2CC2)Oc2ccc(NC(=O)CCCCCC(=O)Nc3ccccc3N)cc2CC1=O	·	-6.9	-0.8	140.4*
CCOc1ccc(C2(CC(=O)Nc3ccccc3)C(=O)c3ccccc3C2=O)cc1OC	-28.4	6.3	-0.8	1.5
COC(=O)C(Cc1c[nH]c2ccccc12)NS(=O)(=O)c1ccc(CNC(=O)c2ccccc2)s1 (stereo unspecified)	1.4	11.3	-0.5	115.2*
